{"source": "paper PMC4336329", "about": "(PLoS ONE, 2015)", "note": "Screen size: about 310,000 compounds; about 14,000 (4.5%) showed an effect of 50% or more. Effects have a minus sign here. Many of the other results were omitted from the sample, so strong results are more common in it than they were.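 Also: peak tail current of the secondary pulse compared with the same well before compound.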"}
{"molecular_target": "human ether-à-go-go-related gene (hERG) potassium channel (human, UniProt Q12809)", "sequence (Q12809 whole entry, looked up)": "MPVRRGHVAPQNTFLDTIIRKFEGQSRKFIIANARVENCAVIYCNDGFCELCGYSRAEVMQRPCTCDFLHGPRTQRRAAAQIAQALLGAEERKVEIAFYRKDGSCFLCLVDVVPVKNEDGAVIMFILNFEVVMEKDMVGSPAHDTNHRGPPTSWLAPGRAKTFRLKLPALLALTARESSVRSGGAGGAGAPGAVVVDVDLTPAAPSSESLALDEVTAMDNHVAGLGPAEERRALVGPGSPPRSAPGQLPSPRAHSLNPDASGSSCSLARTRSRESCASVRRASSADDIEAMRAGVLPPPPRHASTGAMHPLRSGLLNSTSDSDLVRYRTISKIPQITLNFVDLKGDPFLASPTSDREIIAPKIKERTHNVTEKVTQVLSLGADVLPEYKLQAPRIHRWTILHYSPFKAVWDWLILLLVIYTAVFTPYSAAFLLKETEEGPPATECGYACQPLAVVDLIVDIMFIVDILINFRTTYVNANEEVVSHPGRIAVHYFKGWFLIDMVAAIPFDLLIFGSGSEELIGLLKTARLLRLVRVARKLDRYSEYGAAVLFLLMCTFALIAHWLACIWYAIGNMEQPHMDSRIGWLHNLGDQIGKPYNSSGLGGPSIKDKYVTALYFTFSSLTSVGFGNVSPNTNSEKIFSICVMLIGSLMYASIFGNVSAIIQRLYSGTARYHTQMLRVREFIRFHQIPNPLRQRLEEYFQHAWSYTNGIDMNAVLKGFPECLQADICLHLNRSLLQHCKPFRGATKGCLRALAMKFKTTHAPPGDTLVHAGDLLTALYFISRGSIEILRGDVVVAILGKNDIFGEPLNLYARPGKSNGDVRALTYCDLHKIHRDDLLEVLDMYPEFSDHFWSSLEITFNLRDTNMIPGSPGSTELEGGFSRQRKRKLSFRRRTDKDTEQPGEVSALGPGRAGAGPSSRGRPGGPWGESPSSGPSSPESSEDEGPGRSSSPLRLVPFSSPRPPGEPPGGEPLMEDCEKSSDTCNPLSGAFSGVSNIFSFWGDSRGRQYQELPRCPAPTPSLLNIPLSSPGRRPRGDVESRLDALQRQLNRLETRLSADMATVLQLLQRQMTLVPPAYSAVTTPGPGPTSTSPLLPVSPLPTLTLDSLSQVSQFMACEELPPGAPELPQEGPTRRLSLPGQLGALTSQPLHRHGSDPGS", "assay": "primary screen, population patch clamp on CHO cells stably expressing hERG; higher = less effect of the substance", "units": {"hERG current change (%, negative = inhibition) at 10uM": "%"}}
{"smiles": "O=C(N/N=C/c1cccnc1)c1ccc(Cn2cc([N+](=O)[O-])cn2)o1", "hERG current change (%, negative = inhibition) at 10uM": -8.7}
{"smiles": "COCCN(C/C=C/c1ccccc1)C/C=C/c1ccccc1", "hERG current change (%, negative = inhibition) at 10uM": -69.4}
{"smiles": "Cc1c(C(=O)Nc2ccc(F)c(F)c2)oc2ccc(S(=O)(=O)N3CCCCC3)cc12", "hERG current change (%, negative = inhibition) at 10uM": -0.731}
{"smiles": "CCCNC(=O)CCn1c(-c2ccc(C)cc2)cc(C(=O)OCC)c1C", "hERG current change (%, negative = inhibition) at 10uM": -6.08}
{"smiles": "O=C(CCNC(=O)c1ccco1)Nc1ccc(SC(F)F)cc1", "hERG current change (%, negative = inhibition) at 10uM": -52.7}
{"smiles": "CSc1ccc(CN(C)CC(=O)NCCc2ccccc2)cc1", "hERG current change (%, negative = inhibition) at 10uM": -35.5}
{"smiles": "CCCN(CC(=O)Nc1ccc(F)c(F)c1F)C(=O)c1cc([N+](=O)[O-])ccc1N1CCOCC1", "hERG current change (%, negative = inhibition) at 10uM": -67.1}
{"smiles": "CO/N=C(\\Cn1ncc(N2CCOCC2)c(Br)c1=O)c1ccc(Cl)cc1", "hERG current change (%, negative = inhibition) at 10uM": -19.7}
{"smiles": "ONC(=Nc1ccccc1)c1ccccc1Cl", "hERG current change (%, negative = inhibition) at 10uM": 2.37}
{"smiles": "O=c1cc([O-])n(Cc2ccc(F)cc2)c(=O)[nH]1.[NH4+]", "hERG current change (%, negative = inhibition) at 10uM": 21.7}
{"smiles": "COc1ccc(Nc2nc(-c3cccs3)cs2)c(OC)c1", "hERG current change (%, negative = inhibition) at 10uM": 4.09}
{"smiles": "Cc1ccc(CNC(=O)c2ccc(Cn3nc(C)cc3C)o2)cc1", "hERG current change (%, negative = inhibition) at 10uM": -19.1}
{"smiles": "CN(C)[C@@H]1CCC[C@H]1OC(=O)C(c1ccccc1)c1ccccc1", "hERG current change (%, negative = inhibition) at 10uM": -65.2}
{"smiles": "COc1ccc(OC)c(S(=O)(=O)N(C)CC(=O)N2CCc3ccccc3C2)c1", "hERG current change (%, negative = inhibition) at 10uM": -35.1}
{"smiles": "COc1ccc(OCCN(C)Cc2ccccc2)cc1", "hERG current change (%, negative = inhibition) at 10uM": -41.9}
{"smiles": "COc1ccc([N+](=O)[O-])cc1N/C(=N/S(=O)(=O)c1ccccc1)c1ccccc1", "hERG current change (%, negative = inhibition) at 10uM": -57.8}
{"smiles": "Cc1cnc(CN(C)Cc2c(C(=O)N3CCCCCCC3)nc3ccc(Cl)cn23)[nH]1", "hERG current change (%, negative = inhibition) at 10uM": -29}
{"smiles": "COc1ccc(/C=N/Nc2ccc(C(F)(F)F)cc2[N+](=O)[O-])cc1", "hERG current change (%, negative = inhibition) at 10uM": 5.35}
{"smiles": "CCS(=O)(=O)N1CCC(C(=O)c2ccc(Cl)cc2)CC1", "hERG current change (%, negative = inhibition) at 10uM": -47.3}
{"smiles": "COCCN=C1Sc2nc3c(C)cccc3cc2CN1Cc1ccco1", "hERG current change (%, negative = inhibition) at 10uM": 8.49}
{"smiles": "O=C(O)C(=O)O.O=C(c1ccc(F)cc1)N1CCN(C2CC3CCC2C3)CC1", "note": "(stereo not drawn)", "hERG current change (%, negative = inhibition) at 10uM": -2.85}
{"smiles": "O=C1N=C(c2ccccc2)S/C1=C\\c1cccs1", "hERG current change (%, negative = inhibition) at 10uM": 5.19}
{"smiles": "O=C(Cn1c(=S)[nH]c2ccccc2c1=O)NCCc1ccccc1", "hERG current change (%, negative = inhibition) at 10uM": 16}
{"smiles": "Cc1nc(-c2ccc(NC(=O)c3ccc(Br)o3)cc2)cs1", "hERG current change (%, negative = inhibition) at 10uM": 4.44}
{"smiles": "OC(COc1ccccc1)CN1CCN(C(c2ccccc2)c2ccccc2)CC1", "note": "(stereo not drawn)", "hERG current change (%, negative = inhibition) at 10uM": -69.6}
{"smiles": "CCN1CCCC1Cn1cnc2c([nH]c3ccc(Cl)cc32)c1=O", "note": "(stereo not drawn)", "hERG current change (%, negative = inhibition) at 10uM": -76.5}
{"smiles": "COc1ccc(CCN(C)C2CCCN(C(=O)Cn3cccn3)C2)cc1OC", "note": "(stereo not drawn)", "hERG current change (%, negative = inhibition) at 10uM": -6.28}
{"smiles": "C=CCn1c(COc2ccc(OC)cc2)nc2ccccc21", "hERG current change (%, negative = inhibition) at 10uM": -79.8}
{"smiles": "CC(C)C[C@@H]1NC(=O)[C@H](CO)NC(=O)c2cc([N+](=O)[O-])cc(I)c2OCC[C@@H](C(N)=O)NC1=O", "hERG current change (%, negative = inhibition) at 10uM": 2.3}
{"smiles": "CC(=O)Nc1c2c(nn1-c1cccc(Cl)c1)CS(=O)(=O)C2", "hERG current change (%, negative = inhibition) at 10uM": -16.8}
{"smiles": "Cc1ccc(S(=O)(=O)CCc2nc3ccccc3[nH]2)cc1", "hERG current change (%, negative = inhibition) at 10uM": -17.6}
{"smiles": "O=C(NC1CCCCC1)N1CCC(c2nc3ccc(Cl)cc3[nH]2)CC1", "hERG current change (%, negative = inhibition) at 10uM": -34.3}
{"smiles": "Cc1cc(=O)[nH]c(SCC(=O)Nc2ccc3c(c2)CCC3)c1C#N", "hERG current change (%, negative = inhibition) at 10uM": -6.4}
{"smiles": "Cc1nn(CC(=O)NCCN2CCCCC2C)c(=O)c2cc(-c3ccccc3)nn12", "note": "(stereo not drawn)", "hERG current change (%, negative = inhibition) at 10uM": -48.4}
{"smiles": "CCN(CC)CCCOC(=O)c1ccc(OC)cc1O.Cl", "hERG current change (%, negative = inhibition) at 10uM": -40.9}
{"smiles": "Cn1cc(Br)c(C(=O)NNC(=O)Cc2ccc(Cl)cc2)n1", "hERG current change (%, negative = inhibition) at 10uM": 3.6}
{"smiles": "CCC(CC)COC(=O)C(C#N)c1nc2ccccc2nc1N1CCN(CC)CC1", "note": "(stereo not drawn)", "hERG current change (%, negative = inhibition) at 10uM": -72.7}
{"smiles": "CCOc1ccccc1N(C)S(=O)(=O)c1ccc2c(c1)CC(C)N2C(=O)C1CC1", "note": "(stereo not drawn)", "hERG current change (%, negative = inhibition) at 10uM": 9.49}
{"smiles": "Nc1ccc2nc3c(=O)n(C4CCCCC4)c(=O)[nH]c3nc2c1", "hERG current change (%, negative = inhibition) at 10uM": -0.914}
